Source: PubChem
N-glyco inh – blocks N-linked glycosylation in D54 reporter cells; reporter increase, % at 12.5 µM; actives 0.23% (n = 360,000); AID 588692; D54 ERlucT glycosylation luciferase reporter, 24 h; percent of 100 nM tunicamycin response;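 active means mean luciferase reporter signal, scaled so untreated is 0 and the glycosylation-blocking control 100, at or above a set limit in every replicate; inconclusive means mean reaches the limit but not every replicate does; inactive means mean below the limit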;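 further: luciferase carries N-glycosylation sites so blocking glycosylation raises the light; 0% = median of neutral control wells and 100% = median of 100 nM tunicamycin wells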
esBAF inh – inhibitors of esBAF chromatin remodeling in mouse ES cells; reporter increase, % at 12.5 µM; Bmi1-luciferase knock-in reporter, 24 h; 100% = twice the neutral-well signal; AID 602393; actives 2% (n = 350,000); in the data active means activation above about 40%; inconclusive means no clear call, values can overlap the other calls;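 further: 0% = median of the plate's neutral control wells and 100% = double that signal; a rise in the Bmi1 reporter signal indicates esBAF inhibition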
Vif imaging – HIV Vif inhibition; AID 602346; inhibition, % at 7.49 µM; HEK293T cells, Vif self-association by quenched fluorescence, imaging, 24 h; actives 0.35% (n = 340,000); in the data active means inhibition above about 50%, passing the limit was not always enough; inconclusive means no clear call, values can overlap the other calls; inactive means below about 31%
Wnt bcat act – activates Wnt/beta-catenin signaling in a reporter cell assay. actives 1.2% (n = 300,000). activator, plate reader. activation, % at 9.35 µM; in the data active means activation above about 30%, passing the limit was not always enough; inconclusive means no clear call, values can overlap the other calls;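 further: 0% = neutral control wells and 100% = positive control wells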
PfHsp90 set2 – growth inhibition of yeast expressing Plasmodium Hsp90 | actives 0.32% (n = 310,000) | inhibition, % at 9.4 µM | S. cerevisiae expressing PfHsp90, BacTiter-Glo ATP, 48 h; yeast lacking PDR1 and PDR3 efflux regulators | AID 504621;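 active means every replicate shows inhibition above about 80%, whatever the replicate mean, limit read from the data; inconclusive means mean inhibition reaches the set limit but some replicate falls short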;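 further: 0% = DMSO neutral controls and 100% = 20 µM radicicol positive controls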
MITF TRPM1 HTS – MITF TRPM1 promoter activation in melanoma cells. SK-MEL-5 TRPM1-promoter luciferase, 24 h; % of positive control, neutral wells = 0. activation, % at 12.5 µM. actives 0.75% (n = 300,000);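 active means mean activation of at least 80% with every replicate also reaching 80%; inconclusive means mean reaches 80% but some replicate falls short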;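 further: 0% = neutral control wells and 100% = parthenolide positive control wells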
* = called active by the depositor; u = inconclusive; x = no result given. A selection: hits, their analogues and other compounds. The true share with any hit is near 3%.

SMILES	N-glyco inh	esBAF inh	Vif imaging	Wnt bcat act	PfHsp90 set2	MITF TRPM1 HTS
O=C(CCCC(=O)c1ccccc1)NCCc1ccccc1	1.3	-6.8	-7.2	4.4	-1.3	-4.0
CC(=O)c1sc(Nc2ccccc2)nc1C	-0.4	35.6	10.1	0.6	x	x
CCOc1ccc(N2C(=O)C(Cl)=C(Nc3ccccc3O)C2=O)cc1	6.4	40.8*	-4.4	x	4.4	-17.0
C[C@H]1CN([C@@H](C)CO)C(=O)Cc2cc(NC(=O)C3CCCCC3)ccc2O[C@@H]1CN(C)C(=O)Nc1ccc2c(c1)OCO2	x	41.9*	x	x	x	x
C(=NOCCc1ccccc1)c1cccnc1	-2.6	51.5*	2.0	-0.2	2.0	87.1*
O=C(NCc1ccc(Cl)cc1)C(=O)Nc1nccs1	0.1	x	-0.8	-11.1	-14.2	1.9
COc1ccc(C(CCN2CCOCC2)c2c(O)cc(OC)cc2OC)cc1 (stereo not drawn)	-0.7	-4.0	-3.0	-0.6	-17.8	10.0
CCOC(=O)c1sc(NC(=O)c2cccs2)cc1C	-10.7	64.5*	37.2	x	14.8	46.4
C/C=C(\C)CN1CCN(c2ccccc2F)CC1	0.1	-6.6	2.4	-3.0	-12.5	-3.8
C/C(=N\NC(=O)c1cc2ccccc2cc1O)c1cc2ccccc2o1	2.8	15.6	-9.7	6.0	-0.4	-11.9
Cc1ccc(-c2cc(-c3ccco3)c3c(N)c(C(=O)NN)oc3n2)cc1	5.1	x	-14.2	-1.5	22.0	-17.3
COc1ccc(C2C=C(c3ccc(C)c(C)c3)Nc3ncnn32)c(OC)c1OC (stereo not drawn)	13.4	4.5	3.5	-8.3	17.7	-14.2
COc1ccc(C(=O)/C=C/c2ccc(OC(=O)c3cc(OC)c(OC)c(OC)c3)cc2)cc1	42.3*	17.9	-10.1	9.9	-2.9	-14.8
Cc1cc(C(=O)Cn2nc(C(=O)O)c3ccccc3c2=O)c(C)n1CC(F)(F)F	-1.8	43.6*	-0.8	-1.8	x	u
Nc1ccccc1C#Cc1ccc2[nH]ccc2c1	-3.9	82.0*	-2.8	u	0.2	61.4
Oc1oc(-c2ccc(Br)cc2)nc1/C=N/c1ccccn1	-1.5	x	7.6	36.7*	17.6	49.4
COC(=O)c1c(C)[nH]c(C(=O)OCc2ccc(F)cc2)c1C	0.4	45.9*	5.9	x	-2.7	114.1*
COc1ccc(S(=O)(=O)NCCOc2ccc(Cl)cc2)cc1	0.4	-6.6	6.6	-2.2	x	0.6
COc1ccc2nc(SCC(=O)C(C)(C)C)[nH]c2c1	-1.0	x	1.2	41.1*	17.3	51.1
CC[C@H](C)/C=C/C1=CC2=C(Cl)C(=O)[C@@]3(C)OC(=O)C(C(=O)[C@H](C)[C@@H](C)O)=C3C2=CO1	3.7	0.0	13.5	x	104.5*	-4.2
O=C(COc1ccc(Cl)cc1)Nc1cccc(-c2ccc(N3CCOCC3)nn2)c1	-5.2	-38.4	-14.6	29.9	19.8	70.6
CCCCC(=O)NC(c1ccccc1)c1ccc2cccnc2c1O (stereo not drawn)	-13.8	-61.7	0.4	-1.8	114.8*	-63.4
CN(C)c1ccc(C#Cc2ccc3cc(CCCO)oc(=O)c3c2)cc1	1.1	57.2*	-10.6	u	-2.1	93.3*
Cc1occc1-c1nnc(-c2cc([N+](=O)[O-])cc([N+](=O)[O-])c2)o1	4.6	x	1.7	x	106.4*	3.0
CC(C)CCOc1ccc(/C=C2\CCn3c2nc2cc(C(=O)O)ccc2c3=O)cc1	6.9	4.3	7.4	x	-31.8	-13.2
SMILES	N-glyco inh	esBAF inh	Vif imaging	Wnt bcat act	PfHsp90 set2	MITF TRPM1 HTS
O=C(Nc1ccc(Cl)cc1Cl)c1ccc(-c2ccccc2)cc1	2.3	x	-1.0	7.0	21.5	9.8
Cc1cccc(OCCCn2c(=O)sc3ccccc32)c1	-2.8	54.0*	x	x	5.1	61.3
Cc1nc(SCC(=O)Nc2ccc3c(c2)OCO3)c(C#N)c2c1CCCC2	-6.4	35.0	-7.7	2.8	0.5	26.8
CCN(CC)c1ccc(/C=C2/C(=O)ON=C2C)cc1	5.9	x	-1.5	-0.5	-1.2	-5.1
COc1cc2cnc(-c3ccccc3)cc2cc1OC	u	33.0	2.0	3.7	11.8	12.9
Cc1cc2c(cc1C)CN(c1ccccc1)C2	-9.0	48.1*	7.1	48.7*	11.4	95.6*
COc1ccccc1CNC(=O)C1CCN(S(=O)(=O)c2ccc3c(c2)C(C)(C)C(=O)N3C)CC1	-0.3	-2.3	3.4	-2.5	4.2	-3.4
c1ccc2c(-n3cccn3)cccc2c1	1.4	71.2*	-8.2	x	-16.7	37.2
Cc1c(NC(=O)c2cc(-c3ccc(Cl)c(Cl)c3)on2)c(=O)n(-c2ccccc2)n1C	-3.2	4.0	-14.9	-3.6	14.8	4.7
Cc1ccc(-n2sc3ccccc3c2=O)cc1S(=O)(=O)N1CCCCC1	0.5	33.0	-16.0	-6.7	106.4*	-4.3
O=C(C[C@H]1C[C@@H]2c3cc(NS(=O)(=O)c4ccc(F)cc4)ccc3O[C@@H]2[C@H](CO)O1)NCCN1CCCCC1	x	-0.1	x	x	x	x
O=C(N/N=C/c1cccc2ccccc12)c1cccs1	2.1	67.4*	-2.5	34.4*	15.0	55.9
O=C(Cn1ccc([N+](=O)[O-])n1)N1CCCc2ccccc21	-4.8	9.2	12.7	31.9*	-26.8	13.8
O=C(O)c1ccc(S(=O)(=O)Nc2ccc(O)c(Sc3nc4ccccc4s3)c2)cc1	1.0	-5.5	13.7	-7.6	-25.6	-14.2
CCc1ccc(NC(=S)Nc2cccc3cnccc23)cc1	2.3	62.4*	0.3	33.5*	x	6.9
Cc1c(/C=N\NC(=O)C2COc3ccccc3O2)c2ccccc2n1C (stereo not drawn)	21.1	x	40.2	x	6.7	-47.4
Cc1cc(-c2nnc(CCC(=O)N(CC3CCC3)CC3CCCO3)o2)no1 (stereo not drawn)	2.2	47.0*	6.9	-0.8	-5.1	31.9
COc1ccccc1OCCCC(=O)Nc1nccs1	3.6	82.0*	-5.4	5.8	7.6	59.2
Nc1c(-c2ccccc2)cnc2cc(-c3ccccc3)nn12	-10.2	x	-9.9	55.7*	14.6	58.4
O=S(=O)(N[C@@H]1CC[C@@H](CCn2cc(-c3ccccc3F)nn2)O[C@@H]1CO)c1ccc(F)cc1	x	-1.2	x	x	x	x
Cc1ccc(OCC(=O)Nc2cc(NC(=O)COc3ccc(C)c(C)c3)cc(C(=O)O)c2)cc1C	1.6	12.9	-10.9	7.9	-14.6	x
O=c1oc(CCCO)cc2ccc(C#Cc3ccsc3)cc12	-8.7	66.7*	-5.2	46.1*	-3.5	121.4*
c1ccc(C(Cc2nc(-c3cccnc3)no2)c2ccccc2)cc1	0.5	x	-4.8	x	-12.2	-2.4
Cn1c(=O)n(C)c2cc(NC(=O)CCl)ccc21	82.3*	-5.5	-2.9	2.4	x	x
O=C(/C(=C(\O)c1ccccc1)c1ncc[nH]1)c1ccccc1	1.3	5.4	-0.5	-0.5	9.5	-9.7
CC=Cc1ccc2n(c1=O)C[C@H]1[C@H](CO)[C@@H](C(=O)NCCC)N(Cc3cocn3)[C@@H]21 (mixture of isomers)	x	-3.2	x	x	x	x
